Source: PubChem (several laboratories)
KLF5 inhibitor: inhibitors of KLF5 expression; DLD-1 KLF5 promoter-luciferase reporter, luminescence; inhibition, % at 5 µM; 0.23% of 290,000 active; AID 1700;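 active = inhibition above a per-plate limit of that plate's mean compound inhibition plus 3 SD, cut at about 60% in these data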;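 note: higher means less KLF5 promoter-driven luciferase light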
aSyn UTR inh: 5' untranslated region of α-synuclein, MLPCN primary screen | alpha-synuclein 5'UTR reporter, inhibitor activity | 0.82% of 300,000 active | AID 1813 | inhibition, % (tested at 7.5 µM); in the data active = inhibition above about 60%; inconclusive = no clear call, values can overlap the other calls;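 note: H4 neuroglioblastoma cells stably carrying SNCA 5'UTR luciferase fusion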
Platelet DG rel: platelet dense granule release activity; inhibition, %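 (compounds screened at 7.5 µM in platelet-rich plasma)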; human platelet-rich plasma, SFLLRN dense granule ATP release, luminescence; 0.22% of 300,000 active;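 active = mean replicate score, as percent of positive control, at or above 50; inconclusive = mean below 50 but at least one replicate at or above 50; inactive = mean and every replicate below 50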
HIF act: HIF pathway transcriptional activation. U2OS HRE-luciferase reporter, luminescence; normalized: DMSO 0%, desferrioxamine 100%. activation, % at 7.5 µM (by protocol). 0.32% of 300,000 active;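 active = mean activation of at least 10% of the iron chelator positive control signal, with at least half of replicates also reaching 10%; inconclusive = mean and replicate majority disagree about reaching 10%; inactive = mean and most replicates under 10%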
Wee1 stabilizer: inhibitors of human Wee1 degradation. reporter increase, % at 5 µM. AID 1321. HeLa Luc-Wee1K328M stability, luciferase luminescence; 100% = proteasome inhibitor MG132 effect. 1.2% of 220,000 active;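 active = activation above the mean of all tested compounds plus 3 SD, set per screening run, cut at about 8.8% in these data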;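 note: cells exposed to compound for 20 h before luminescence read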
Target sequence (P30291 whole entry K328M): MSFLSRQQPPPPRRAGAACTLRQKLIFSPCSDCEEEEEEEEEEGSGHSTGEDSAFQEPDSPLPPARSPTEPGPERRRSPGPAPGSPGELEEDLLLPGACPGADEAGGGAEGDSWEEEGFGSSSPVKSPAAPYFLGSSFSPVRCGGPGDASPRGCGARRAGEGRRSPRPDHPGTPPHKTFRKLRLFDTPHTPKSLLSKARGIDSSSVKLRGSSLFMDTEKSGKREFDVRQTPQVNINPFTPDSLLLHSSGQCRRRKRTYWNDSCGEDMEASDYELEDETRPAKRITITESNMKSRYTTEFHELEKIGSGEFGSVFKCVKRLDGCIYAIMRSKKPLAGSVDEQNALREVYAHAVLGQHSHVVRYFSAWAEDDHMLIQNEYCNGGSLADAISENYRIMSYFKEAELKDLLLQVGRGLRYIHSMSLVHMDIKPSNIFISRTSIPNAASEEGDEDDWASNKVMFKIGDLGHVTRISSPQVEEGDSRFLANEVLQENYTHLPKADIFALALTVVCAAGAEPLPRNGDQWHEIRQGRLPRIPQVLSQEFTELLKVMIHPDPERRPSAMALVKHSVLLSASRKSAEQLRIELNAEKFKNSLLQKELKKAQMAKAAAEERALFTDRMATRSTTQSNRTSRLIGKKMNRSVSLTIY
Of the large screens only hits and unclear results are named; the others gave an inactive call. Only some compounds are listed: those with a hit (about 2.1% of all), similar ones and a draw of the others.

COc1ccc2nc(NC(=O)CSc3nccc(C)n3)sc2c1	HIF act 39
CC(C)c1ccccc1NC(=O)COC(=O)CCN1C(=O)/C(=C\C=C\c2ccccc2)SC1=S	aSyn UTR inh 73
COc1ccc(-c2noc(CCCC(=O)O)n2)cc1	aSyn UTR inh 89
N=c1ccn2c(n1)OC1C(O)C(CO)OC12 (centres undefined)	aSyn UTR inh 111.7
O=C(Oc1c(CN2CCOCC2)cc(Cl)c2cccnc12)c1cccs1	aSyn UTR inh 108
Nc1ccn([C@@H]2O[C@H](CO)[C@@H](O)C2O)c(=O)n1 (some centres undefined)	aSyn UTR inh 72.3
O=C(c1ccc(F)cc1)c1ccc(N2CCCCC2)cc1	none (no result: Wee1 stabilizer)
Cc1ccc(CNC(=O)CCC2CCCN(Cc3c(C)nn(C(C)C)c3C)C2)o1 (centres undefined)	none
c1ccc2c(c1)CSc1ccccc1N2	aSyn UTR inh 104 (no result: KLF5 inhibitor, Wee1 stabilizer)
COc1ccc(-c2c/c(=N\c3nc(-c4ccccc4)c(C)s3)c3ccccc3o2)cc1O	aSyn UTR inh 75
O=C(NCCCN1CCOCC1)C(=O)N/N=C/c1ccccc1Cl	none
Cc1nn(Cc2c(Cl)cccc2Cl)c(C)c1NC(=O)c1cn(-c2ccccc2)nc1-c1ccccc1	aSyn UTR inh 122
COc1cccc(C(=O)NCc2ccco2)c1OC	none (no result: Wee1 stabilizer)
Cc1cc(C)c2sc(NNC(=O)c3ccc(S(=O)(=O)N4CCc5ccccc5C4)cc3)nc2c1	aSyn UTR inh 77, HIF act 159
COc1cccc2sc(Nc3nc(-c4ccncc4)cs3)nc12	aSyn UTR inh 105
CCOc1ccc(Cc2noc3c2C(=O)CC(C)(C)C3)cc1OCC	none
COc1ccccc1C(=O)Nc1nnc(-c2ccco2)s1	none
Cc1[nH][nH]c(=O)c1C(c1c(C)[nH][nH]c1=O)c1cn(Cc2ccc(Cl)c(Cl)c2)c2ccccc12	aSyn UTR inh 90
O=C(COC(=O)CCN1C(=O)/C(=C\C=C\c2ccccc2)SC1=S)Nc1ccc(Br)cc1	aSyn UTR inh 65
O=C(CSc1nnc(NC(=O)c2ccco2)s1)Nc1ccccc1	none
O=C(c1ccccc1Cl)c1c(O)c2ccccc2oc1=O	none (no result: KLF5 inhibitor, Wee1 stabilizer)
COCCCNc1nc2c(-c3ccc(C)cc3)nnn2c2ccccc12	none (no result: Wee1 stabilizer)
O=C(O)c1cccc(N2CCCC2=O)c1	HIF act 47
COC(=O)c1ccc(NC(=O)CSc2nc3ccccc3c(=O)[nH]2)cc1	none
Cn1c(=O)c2c(nc(NCCO)n2C)n(C)c1=O	none
NC(=O)CCS(=O)(=O)c1ccc(Cl)cc1	Wee1 stabilizer 10.3
O=S(=O)(c1cnc[nH]1)N1CCCCCC1	Wee1 stabilizer 12.9 (no result: Platelet DG rel)
Cc1ccc(-c2cc(C(=O)N3CCCCCC3)no2)cc1	HIF act 12.4 (no result: Wee1 stabilizer)
O=C1C(=O)N(CCCN2CCOCC2)C(c2ccc([N+](=O)[O-])cc2)/C1=C(/O)c1ccc2c(c1)OCO2 (centres undefined)	none (no result: Wee1 stabilizer)
O=C(CNC(=O)c1ccc(F)cc1)c1ccc(Cl)cc1	none (no result: Wee1 stabilizer)
Cc1c(C(=O)NCCc2ccccc2)oc2ccc(S(=O)(=O)N3CCC4(CC3)OCCO4)cc12	Wee1 stabilizer 9.5
CN1CCN(S(=O)(=O)c2cccs2)CC1	none
O=C(O)c1ccccc1Nc1ccc([N+](=O)[O-])cc1C(=O)O	HIF act 14.2
CS(=O)(=O)c1ccc2nc(NC(=O)c3ccccc3Cl)sc2c1	none (no result: Wee1 stabilizer)
O=C(COC(=O)Cc1ccc(S(=O)(=O)N2CCCCC2)s1)Nc1ccc2c(c1)OCO2	HIF act 24.5
COc1ccc(NS(=O)(=O)c2ccc(Cl)c(N)c2)cc1Br	none
CC(C)Cn1c(-c2cccs2)nc2nc3ccccc3nc21	none
CN(C)CCC(=O)C(Cc1ccccc1)c1ccccc1 (centres undefined)	aSyn UTR inh 98.9 (no result: KLF5 inhibitor, Wee1 stabilizer)
CCCOc1ccc(C(=O)Nc2ccc(NC(=O)c3cccs3)cc2)cc1	none (no result: Wee1 stabilizer)
Cc1ccc(-c2nnc3c(C(F)(F)F)nc4ccccc4n23)cc1	aSyn UTR inh 70.6
Cc1sc(NC(=O)COc2ccccc2)c(C#N)c1-c1ccccc1	Wee1 stabilizer 9.6
CCCNC(=O)COC(=O)c1c2c(nc3ccccc13)CCC2	none (no result: Wee1 stabilizer)
CCOc1ccc(S(=O)(=O)N(CC(=O)NCc2cccnc2)c2ccc(F)cc2)cc1	none (no result: Wee1 stabilizer)
CCSc1nnc(NC(=O)c2cnccn2)s1	none (no result: KLF5 inhibitor, Wee1 stabilizer)
O=C1OC/C(=C(/O)c2ccc(Cl)cc2)C1=O	none (no result: Wee1 stabilizer)
COc1ccc2c(c1)cc1c(=O)n(CC(=O)NCCCN3CCOCC3)nc(C)n12	none (no result: Wee1 stabilizer)
CCOc1ccc(S(=O)(=O)N2CCCCC2)cc1NC(=O)CN1C(=O)NC(C)(c2ccc(C)cc2)C1=O (centres undefined)	none (no result: KLF5 inhibitor, Wee1 stabilizer)
CC[C@@]1(O)C(=O)OCc2c1cc1n(c2=O)Cc2cc3c(N)cccc3nc2-1	aSyn UTR inh 102.5, HIF act 17.0 (no result: KLF5 inhibitor, Wee1 stabilizer)
Cc1nc2c(sc3nc4c(cc32)COC(C)(C)C4)c(=O)n1CC(=O)NCc1ccco1	Wee1 stabilizer 9.3
CCc1ccccc1N(C)S(=O)(=O)c1ccc2[nH]cc(C(=O)O)c(=O)c2c1	Wee1 stabilizer 9.5
Cc1nc2cc(-c3ccc(Cl)cc3)nn2c(C)c1CCC(=O)NC(C)c1ccc2c(c1)OCCO2 (centres undefined)	aSyn UTR inh 74
Cc1ccc(C2C(C#N)=C(N)SC(N)=C2C#N)o1	none
COC(=O)CCCC1=CC2=CC(=O)C(C)(OC(=O)c3cccs3)C(=O)C2=CN1Cc1ccc2c(c1)OCO2 (centres undefined)	HIF act 18.7 (no result: KLF5 inhibitor, Wee1 stabilizer)
CC(CC12CC3CC(CC(C3)C1)C2)NCc1ccccc1O (centres undefined)	none (no result: Wee1 stabilizer)
COc1ccc(NC(=O)CCCn2cnc3ccccc3c2=O)cc1	none (no result: Wee1 stabilizer)
Cc1ccc(C(=O)CN(Cc2ccccc2)C2=NCCS2)cc1	Wee1 stabilizer 10
CCN(CC)CCNC(=O)c1ccc(NC(=O)/C=C/c2ccc3ccccc3n2)cc1	none (no result: Wee1 stabilizer)
O=C(Nc1cc(Cl)cc(Cl)c1)c1coc(=O)c(Br)c1	Wee1 stabilizer 14
O=C(NCCc1ccccc1)c1ccc(Cl)c([N+](=O)[O-])c1	Wee1 stabilizer 9.4
CCOC(=O)N1CCC(N2C(=O)c3ccc(C(=O)Nc4cccc(OC)c4)cc3C2=O)CC1	none (no result: Wee1 stabilizer)
Cc1cc(C)c[n+](C2=C([O-])c3ccccc3C(=O)/C2=N\S(=O)(=O)c2cccs2)c1	none
CCOc1ccc2nc(NC(=O)c3ccccn3)sc2c1	aSyn UTR inh 80, Platelet DG rel 81
CNC(=O)COC(=O)c1ccc(-c2nc3ccccc3s2)s1	none
CCOC(=O)c1sc(NC(=O)c2cncc(Br)c2)nc1C	none
Cc1ccc(NC(=O)CSc2nc(O)c(Cc3ccccc3)c(=O)n2-c2ccccc2)cc1	none
COc1ccc(N2CCN(C(=O)COc3ccc4c(C)c(C)c(=O)oc4c3C)CC2)cc1	HIF act 51 (no result: Wee1 stabilizer)
O=C1/C(=N\S(=O)(=O)c2cccs2)C([n+]2ccc(CCCc3ccccc3)cc2)=C([O-])c2ccccc21	aSyn UTR inh 91
O=C(NCCc1ccccc1)c1ccncc1	Wee1 stabilizer 11
O=C(N/N=C/c1cccnc1)c1ccc(NC(=O)c2cccc(Cl)c2)cc1	none (no result: Wee1 stabilizer)
COc1cccc(-c2nc(C(=O)NCC3CCCO3)cc3c2[nH]c2ccccc23)c1 (centres undefined)	none (no result: Wee1 stabilizer)
CC(=O)N/N=C(/C)c1ccc(NC(=O)c2csc(C)c2C)cc1	none (no result: Wee1 stabilizer)
COc1ccc(OCc2cc(C(=O)NC(C)c3csc(C)n3)no2)c(Cl)c1 (centres undefined)	none (no result: Wee1 stabilizer)
